Source: PubChem BioAssay (NCATS)
Inconclusive results are not listed. A call without a number means that no potency is given here. Calls of active or inactive are those of the source. The call rests on the fitted dose curve.

Assay: S16 Schwann cell PMP22 intronic element beta-lactamase assay (AID 624044); further: nearly all actives have a fitted effect of over 15% in size
Conditions: S16 rat Schwann cells, PMP22 element beta-lactamase FRET, 24 h; series mostly up to 38.3 µM
Outline: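 Rat S16 Schwann cells with beta-Lac driven by a PMP22 intronic element, compound-treated 24 h at 37 °C. LiveBLAzer FRET B/G read: 460 nm normalized to potassium clavulanate vs DMSO; 535 nm FRET as viability; concentration-effect curves classified.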

| Structure (SMILES) | Potency |
| --- | --- |
| C[C@]12CCC(=O)C=C1CC[C@@H]1[C@H]2[C@@H](O)C[C@@]2(C)[C@H]1CC[C@]2(O)C(=O)CO | inactive |
| CNC[C@@H](O)[C@@H](O)[C@H](O)[C@H](O)CO | inactive |
| O=P(O)(O)C(O)(Cn1ccnc1)P(=O)(O)O | inactive |
| CCCCN(CCCC)CCC(O)c1cc2c(Cl)cc(Cl)cc2c2cc(C(F)(F)F)ccc12 (configuration not stated) | inactive |
| O=C(NCC1CCCCN1)c1cc(OCC(F)(F)F)ccc1OCC(F)(F)F (configuration not stated) | inactive |
| Cc1cc2cc3c(C)cc(=O)oc3c(C)c2o1 | inactive |
| CCCCCCCCCCCCCCCCCCCCCCO | inactive |
